In PubChem BioAssay (Tox21):
Records with an inconclusive call do not appear. The source made the active and inactive calls. Unless noted, the call rests on the fitted dose curve.

How the values were obtained:
[1] = Nuclear factor erythroid 2-related factor 2/antioxidant responsive element (Nrf2/ARE) small molecule agonists: qHTS cell viability counter screen in human keratinocytes (AID 1919968; active means well fitted curve in the direction sought with a large enough effect in the repeat runs; an effect the other way counts as inactive or inconclusive; further: nearly all actives have a fitted effect of over 55% in size)
In short: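 KeratinoSens HaCaT cells, 1,500/well, preincubated 5 h, then exposed to compounds in DMSO for 23 h at 37 C/5% CO2. Viability read as CellTiter-Fluor fluorescence after 1 h, in the same wells as the ARE-luciferase read.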

[2] = Nuclear factor erythroid 2-related factor 2/antioxidant responsive element (Nrf2/ARE) small molecule agonists: luciferase reporter gene qHTS assay in human keratinocytes (AID 1919969); further: nearly all actives have a fitted effect of over 35% in size
[3] = target: Gonadotropin-releasing hormone receptor (Homo sapiens) (UniProt P30968); test: Human gonadotropin-releasing hormone receptor (GnRHR) small molecule agonists, calcium flux assay in GnRHR-HEK293 cells (AID 1920063); further: nearly all actives have a fitted effect of over 35% in size
Chain of Gonadotropin-releasing hormone receptor (Homo sapiens) (P30968 whole entry, looked up): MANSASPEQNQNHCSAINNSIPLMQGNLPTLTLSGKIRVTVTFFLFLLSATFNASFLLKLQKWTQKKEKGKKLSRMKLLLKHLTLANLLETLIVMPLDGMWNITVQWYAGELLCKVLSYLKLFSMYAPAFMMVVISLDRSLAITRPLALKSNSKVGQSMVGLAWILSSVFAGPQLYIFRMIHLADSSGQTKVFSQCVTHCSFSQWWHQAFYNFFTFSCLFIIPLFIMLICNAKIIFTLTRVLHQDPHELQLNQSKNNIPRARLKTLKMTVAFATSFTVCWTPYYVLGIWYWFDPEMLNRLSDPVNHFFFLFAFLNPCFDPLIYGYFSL
In short: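 HEK293 cells stably expressing human GnRHR were dye-loaded for 1 h at 37 C. Compound was added in agonist mode and fluorescence (Ex/Em 480/540) recorded kinetically for 3 min. Fifteen concentrations, triplicates.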

[4] = target: KiSS-1 receptor (Homo sapiens) (UniProt Q969F8); test: Human kisspeptin (KISS1R) small molecule agonists, calcium flux assay in KISS1R-HEK293 cells (AID 1920064; active means well fitted curve in the direction sought with a large enough effect in the repeat runs; an effect the other way counts as inactive or inconclusive)
Chain of KiSS-1 receptor (Homo sapiens) (Q969F8 whole entry, looked up): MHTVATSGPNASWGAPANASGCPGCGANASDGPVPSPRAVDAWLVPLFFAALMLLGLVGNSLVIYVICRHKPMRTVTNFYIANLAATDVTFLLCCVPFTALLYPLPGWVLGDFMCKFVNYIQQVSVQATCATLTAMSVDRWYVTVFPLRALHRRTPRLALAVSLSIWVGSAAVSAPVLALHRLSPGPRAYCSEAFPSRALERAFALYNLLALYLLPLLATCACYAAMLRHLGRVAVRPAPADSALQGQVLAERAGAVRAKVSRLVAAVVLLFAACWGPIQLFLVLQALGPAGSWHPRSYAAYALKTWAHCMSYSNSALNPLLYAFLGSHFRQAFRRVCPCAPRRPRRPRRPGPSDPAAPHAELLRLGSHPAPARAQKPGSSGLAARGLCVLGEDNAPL
In short: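 HEK293 cells stably expressing human KISS1R were loaded with calcium dye for 1 h at 37 C, then given compound; fluorescence (Ex/Em 480/540) was read kinetically for 3 min. Fifteen concentrations, triplicate.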

[5] = G protein-coupled receptor (GPCR) small molecule agonists, calcium flux assay: HEK293 wild type cell line counter screen (AID 1920065)
In short: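 Wild-type HEK293 cells plated 18 h, loaded with calcium dye 1 h at 37 C, then compounds added in agonist mode (ATP as positive control). Kinetic fluorescence Ex/Em 480/540 recorded 3 min at 1 sec intervals; 15 concentrations, triplicate.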

[6] = p53 small molecule agonists, cell-based qHTS assay with human liver microsomes: qHTS cell viability counter screen (AID 1963579); further: nearly all actives have a fitted effect of over 45% in size
In short: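 After the 460/530 nm beta-lactamase read, CellTiter-Glo was added to the same wells and luminescence measured after 30 min at room temperature, giving viability of p53RE-bla cells treated 16 h with compounds plus microsomes and NADPH.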

[7] = p53 small molecule agonists, cell-based qHTS assay with rat liver microsomes: qHTS cell viability counter screen (AID 1963580); further: nearly all actives have a fitted effect of over 45% in size
In short: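 p53RE-bla HCT-116 cells were exposed 16 h at 37 C to compounds with rat liver microsomes (0.5 mg/mL) and NADPH (0.5 mg/mL). Viability was measured in the same wells as ATP content by CellTiter-Glo luminescence.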

[8] = p53 small molecule agonists, cell-based qHTS assay: qHTS cell viability counter screen (AID 1963581); further: nearly all actives have a fitted effect of over 45% in size
In short: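 p53RE-bla HCT-116 cells, compounds added 5 h after plating and incubated 16 h at 37 C. Cytotoxicity measured in the same wells as intracellular ATP by CellTiter-Glo luminescence after 30 min at room temperature.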

[9] = p53 small molecule agonists, cell-based qHTS assay (AID 1963582; active means well fitted activation curve with a large enough effect in the signal ratio in the repeat runs, not every such curve was filed as active; the % refers to the signal ratio)
In short: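 p53RE-bla reporter cells, compounds added in DMSO after 5 h plating, incubated 16 h at 37 C. Beta-lactamase read via 2 h room-temperature LiveBLAzer B/G FRET substrate, fluorescence intensity.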

[10] = target: 5-hydroxytryptamine receptor 2A (Homo sapiens) (UniProt P28223); test: 5-hydroxytryptamine receptor 2A (HTR2A) small molecule antagonists, cell-based qHTS assay (AID 1963586); further: nearly all actives have a fitted effect of over 45% in size
Chain of 5-hydroxytryptamine receptor 2A (Homo sapiens) (P28223 whole entry, looked up): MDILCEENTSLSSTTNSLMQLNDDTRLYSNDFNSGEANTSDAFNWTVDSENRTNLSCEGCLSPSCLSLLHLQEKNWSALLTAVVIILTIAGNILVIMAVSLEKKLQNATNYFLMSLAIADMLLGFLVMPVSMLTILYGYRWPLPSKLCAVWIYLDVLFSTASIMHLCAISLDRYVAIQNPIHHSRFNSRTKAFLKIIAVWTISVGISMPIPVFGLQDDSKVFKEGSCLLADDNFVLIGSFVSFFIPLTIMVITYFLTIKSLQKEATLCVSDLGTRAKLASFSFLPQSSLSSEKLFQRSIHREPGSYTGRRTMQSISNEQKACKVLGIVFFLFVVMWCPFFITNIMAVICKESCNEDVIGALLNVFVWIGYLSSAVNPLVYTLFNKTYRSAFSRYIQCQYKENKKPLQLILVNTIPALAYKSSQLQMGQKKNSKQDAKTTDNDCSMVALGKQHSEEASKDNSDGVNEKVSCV
In short: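 Antagonist-mode intracellular calcium assay: DOI (4 nM) added after 5 min compound pre-incubation at room temperature to dye-loaded HTR2A-CHO cells. Fluorescence followed for 3 min, sampled every second.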

[11] = target: 5-hydroxytryptamine receptor 2A (Homo sapiens) (UniProt P28223); test: 5-hydroxytryptamine receptor 2A (HTR2A) small molecule agonists, cell-based qHTS assay (AID 1963587); further: nearly all actives have a fitted effect of over 30% in size
In short: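 CHO cells stably expressing human HTR2A, plated 18 h, loaded with calcium dye 1 h at 37 C. Agonist mode: compounds added and intracellular calcium fluorescence recorded kinetically for 2 min at 1 sec intervals.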

[12] = target: Muscarinic acetylcholine receptor M1 (Homo sapiens) (UniProt P11229); test: Cholinergic receptor muscarinic 1 (CHRM1) small molecule agonists, cell-based qHTS assay (AID 1963589); further: nearly all actives have a fitted effect of over 35% in size
Chain of Muscarinic acetylcholine receptor M1 (Homo sapiens) (P11229 whole entry, looked up): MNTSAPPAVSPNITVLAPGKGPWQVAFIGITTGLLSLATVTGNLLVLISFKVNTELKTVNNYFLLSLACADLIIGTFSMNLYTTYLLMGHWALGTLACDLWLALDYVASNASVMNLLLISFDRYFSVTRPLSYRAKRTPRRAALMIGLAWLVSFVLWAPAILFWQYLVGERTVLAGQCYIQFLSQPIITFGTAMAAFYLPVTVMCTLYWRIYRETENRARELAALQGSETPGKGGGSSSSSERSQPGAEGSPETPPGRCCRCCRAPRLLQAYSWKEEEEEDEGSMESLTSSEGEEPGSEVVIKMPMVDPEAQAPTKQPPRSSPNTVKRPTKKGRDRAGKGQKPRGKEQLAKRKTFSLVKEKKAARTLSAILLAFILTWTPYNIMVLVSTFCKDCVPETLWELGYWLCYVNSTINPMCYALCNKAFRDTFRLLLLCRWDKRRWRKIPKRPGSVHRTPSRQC
In short: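 CHO cells stably expressing human CHRM1 were loaded with calcium dye for 1 h at 37 C, then compound was added in agonist mode. Intracellular calcium fluorescence was followed kinetically at 1 s intervals. Fifteen concentrations were tested in three independent runs.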

[13] = cAMP Responsive Elements (CRE) small molecule agonists, cell-based qHTS assay (AID 1963590)
In short: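 CRE-bla HEK 293T cells, 2,000/well in DMEM with 10% dialyzed FBS and 25 mM HEPES, pre-incubated 18 h at 37 C, then exposed to compound 3 h at 37 C. Beta-lactamase reporter read with LiveBLAzer B/G FRET substrate after 2 h at room temperature.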

[14] = cAMP Responsive Elements (CRE) small molecule antagonists, cell-based qHTS assay (AID 1963591; active means well fitted inhibition curve with a large enough effect in the signal ratio in the repeat runs, not every such curve was filed as active; the % refers to the signal ratio)
In short: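 CRE-bla HEK293T cells plated 18 h, then given compound plus NKH477 at 0.25 uM final for 3 h at 37C. Beta-lactamase reporter read with LiveBLAzer B/G FRET substrate after 2 h at room temperature.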

[15] = target: Beta-2 adrenergic receptor (Homo sapiens) (UniProt P07550); test: Adrenergic beta2 receptor (ADRB2) small molecule antagonists, cell-based qHTS assay (AID 1963592); further: series mostly up to about 92 µM; nearly all actives have a fitted effect of over 50% in size
Chain of Beta-2 adrenergic receptor (Homo sapiens) (P07550 whole entry, looked up): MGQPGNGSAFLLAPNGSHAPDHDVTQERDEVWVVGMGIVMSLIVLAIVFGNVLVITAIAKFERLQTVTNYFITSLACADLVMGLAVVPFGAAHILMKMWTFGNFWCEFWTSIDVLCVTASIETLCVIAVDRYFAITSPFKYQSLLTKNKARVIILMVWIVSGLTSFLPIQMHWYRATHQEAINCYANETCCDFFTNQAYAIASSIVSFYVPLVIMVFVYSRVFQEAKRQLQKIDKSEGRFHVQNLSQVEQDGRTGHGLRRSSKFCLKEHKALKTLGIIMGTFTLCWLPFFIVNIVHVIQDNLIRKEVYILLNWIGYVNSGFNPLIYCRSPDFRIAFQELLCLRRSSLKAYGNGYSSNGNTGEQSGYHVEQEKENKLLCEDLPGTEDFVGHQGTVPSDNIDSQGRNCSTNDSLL
In short: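 Cells (CHO, stable ADRB2 overexpression) incubated 18-20hr at 37C; compounds added from DMSO; agonist mix (1nM isoproterenol, 100uM IBMX, 25uM Ro-20-1724) added; 0.5hr RT; d2-cAMP and anti-cAMP-cryptate added; 1hr RT; 665/615 nm read.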

[16] = target: D(2) dopamine receptor (Homo sapiens) (UniProt P14416); test: Dopamine D2 receptor (DRD2) small molecule agonists, cell-based qHTS assay (AID 1963594); further: nearly all actives have a fitted effect of over 35% in size
Chain of D(2) dopamine receptor (Homo sapiens) (P14416 whole entry, looked up): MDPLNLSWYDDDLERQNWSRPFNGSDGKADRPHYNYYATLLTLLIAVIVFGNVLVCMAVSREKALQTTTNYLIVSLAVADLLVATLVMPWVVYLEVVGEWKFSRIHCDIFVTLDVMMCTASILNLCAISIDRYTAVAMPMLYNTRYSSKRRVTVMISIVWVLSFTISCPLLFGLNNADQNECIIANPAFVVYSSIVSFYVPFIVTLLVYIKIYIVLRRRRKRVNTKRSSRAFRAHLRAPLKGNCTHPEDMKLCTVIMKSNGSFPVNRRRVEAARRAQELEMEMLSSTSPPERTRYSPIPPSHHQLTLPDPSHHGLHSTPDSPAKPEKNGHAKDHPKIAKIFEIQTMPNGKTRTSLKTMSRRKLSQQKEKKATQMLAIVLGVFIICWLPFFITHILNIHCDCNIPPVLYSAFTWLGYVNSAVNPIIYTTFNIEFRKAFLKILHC
In short: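 HEK293 cells stably expressing human DRD2, pre-treated with PDE inhibitor Ro20-1724 (0.1 mM final) and compound 10 min at room temperature, then stimulated with NKH477 (200nM […]) for 30 min. cAMP read by HTRF (665/620 nm).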

[17] = target: D(2) dopamine receptor (Homo sapiens) (UniProt P14416); test: Dopamine D2 receptor (DRD2) small molecule antagonists, cell-based qHTS assay (AID 1963595; active means well fitted inhibition curve with a large enough effect in the signal ratio in the repeat runs, with a control signal flat; the % refers to the signal ratio)
In short: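 Human DRD2 antagonist qHTS measuring cAMP by HTRF. The cells are exposed to compound for 10 min, then to NKH477 (200 nM) and quinpirole (12 nM) for 30 min at RT, with Ro20-1724 (0.1 mM) present throughout.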

[18] = target: Muscarinic acetylcholine receptor M1 (Homo sapiens) (UniProt P11229); test: Cholinergic receptor muscarinic 1 (CHRM1) small molecule antagonists, cell-based qHTS assay (AID 1963588); further: nearly all actives have a fitted effect of over 40% in size
In short: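 CHRM1-CHO calcium-flux assay, antagonist mode. Cells were seeded 18 h, dye-loaded 1 h at 37 C and given compound for 5 min at RT, then acetylcholine was added at 50nM. FDSS fluorescence was read 3 min; 15 concentrations, three runs.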

[19] = target: Beta-2 adrenergic receptor (Homo sapiens) (UniProt P07550); test: Adrenergic beta2 receptor (ADRB2) small molecule agonists, cell-based qHTS assay (AID 1963593);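 further: CHO cells stably overexpressing human ADRB2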
In short: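 CHO cells stably over-expressing ADRB2 were plated overnight at 37C, then dosed with compounds plus a stimulation mix containing 100uM IBMX and 25uM Ro-20-1724 for 0.5hr at room temperature. cAMP was measured by HTRF competition, 1hr.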
On the % scale 0 is the no-effect control and ±100 the full control effect.

NC(=S)Nc1cccc2ccccc12
inactive: activity change, negative = cytotoxicity [1] -1.52% [at 8.39 µM] | activity, positive = activation [2] -4.89% [at 8.39 µM] | activity change [3] 0.074% [at 5.22 µM, hits give high values] | activation [4] 6.64% [at 6.97 µM] | activation [5] -0.659% [at 5.23 µM] | activity change, negative = cytotoxicity [6] 3.12% [at 5.99 µM] | activity change, negative = cytotoxicity [7] 8.96% [at 5.99 µM] | activity change, negative = cytotoxicity [8] 19.8% [at 5.99 µM] | activation [9] -2.75% [at 5.99 µM] | activity, negative = inhibition [10] 12.8% [at 5.62 µM] | activation [11] 1.75% [at 7.02 µM] | activation [12] 0.152% [at 6.97 µM] | activation [13] -1.04% [at 8.39 µM] | activity change, negative = inhibition [14] 1.21% [at 8.39 µM] | activity change, negative = inhibition [15] -15.5% [at 8.39 µM] | activation [16] 2.03% [at 8.39 µM] | activity change, negative = inhibition [17] -0.294% [at 8.38 µM]

N#[N+]c1ccc2c(S(=O)(=O)[O-])cccc2c1O
inactive: Potency [1] | Potency [2] | Potency [3] | Potency [4] | Potency [5] | Potency [6] | Potency [7] | Potency [8] | Potency [9] | Potency [10] | Potency [11] | Potency [18] | Potency [12] | Potency [14] | Potency [15] | Potency [16] | Potency [17]

O=C(O)c1ccc([N+](=O)[O-])cc1
inactive: Potency [1] | Potency [2] | Potency [3] | Potency [4] | Potency [5] | Potency [6] | Potency [7] | Potency [8] | Potency [9] | Potency [10] | Potency [11] | Potency [18] | Potency [12] | Potency [13] | Potency [14] | Potency [19] | Potency [16] | Potency [17]

Cc1cnccn1
inactive: Potency [1] | Potency [2] | Potency [3] | Potency [4] | Potency [5] | Potency [6] | Potency [7] | Potency [8] | Potency [9] | Potency [10] | Potency [11] | Potency [18] | Potency [12] | Potency [13] | Potency [14] | Potency [15] | Potency [17]

CCOC(=O)OC(=O)OCC
inactive: Potency [1] | Potency [2] | Potency [3] | Potency [4] | Potency [5] | Potency [6] | Potency [7] | Potency [8] | Potency [10] | Potency [11] | Potency [18] | Potency [12] | Potency [13] | Potency [14] | Potency [15] | Potency [19] | Potency [16] | Potency [17]

CSc1nnc(C(C)(C)C)c(=O)[nH]1
inactive: Potency [1] | Potency [2] | Potency [3] | Potency [4] | Potency [5] | Potency [6] | Potency [7] | Potency [8] | Potency [9] | Potency [10] | Potency [11] | Potency [18] | Potency [12] | Potency [13] | Potency [14] | Potency [15] | Potency [16] | Potency [17]

COC(CC(C)CCCC(C)(C)O)OC (configuration not stated)
inactive: Potency [1] | Potency [2] | Potency [3] | Potency [4] | Potency [5] | Potency [6] | Potency [7] | Potency [8] | Potency [10] | Potency [11] | Potency [18] | Potency [12] | Potency [13] | Potency [14] | Potency [15] | Potency [16] | Potency [17]
